Assay outcomes deposited in PubChem by National Center for Advancing Translational Sciences (NCATS).
Rows were chosen to be rich in hits. Some 19% of all compounds tested hit in one or more screens of this group.
TDP1 cell noCPT: qHTS for Inhibitors of human tyrosyl-DNA phosphodiesterase 1 (TDP1): qHTS in cells in absence of CPT | DT40 Tdp1-/- hTDP1 cells, no CPT, ATP luminescence, 48 h | Potency, µM (highest dose often 46.2 µM), for the others: top-dose activity change, negative = growth inhibition, hits mostly inhibitors | hit rate 15% among 420,000 | AID 686978, 2013; also: potency is read from the fitted curve at half-maximal effect; nearly all actives have a fitted effect of over 55% in size
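Compound effects on proliferation are scored in DT40 Tdp1-/-;hTDP1 cells in the absence of CPT. ATP levels (CellTiter-Glo luminescence) are recorded after a ≥48 hr, 37 °C incubation.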
uPA generation: qHTS for Inhibitors of Cell Surface uPA Generation | cell surface uPA generation assay, qHTS | Potency, µM (series often up to 38.3 µM), inactives show top-dose activity change, negative = inhibition, usual class: inhibitors | hit rate 0.31% among 330,000 | AID 540303, 2011; active = well fitted inhibition curve with a large enough effect; inconclusive = small, poorly fitted or top-dose-only effect; inactive = no such curve, though single readings can be large or run the other way; tested in mouse RAW 264.7 cells; also: potency is read from the fitted curve at half-maximal effect; nearly all actives have a fitted effect of over 55% in size
HT1080 IDH1KD tx: qHTS for induction of synthetic lethality in tumor cells producing 2HG: qHTS for the HT-1080-IDH1KD cell line | HT-1080 IDH1 knockdown viability, ATP luminescence, 48 h | Potency, µM (highest dose often 46.1 µM), inactives show at the top dose activity, negative = toxicity, hits mostly cytotoxic | hit rate 2% among 360,000;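 also: potency is read from the fitted curve at half-maximal effect; 0% = DMSO wells and -100% = cell-free medium wells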
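Using the IDH1-knockdown HT-1080 line run in the same batch and compound series as the NT line, viability after 48 h at 37 °C was determined by CellTiter-Glo luminescence and expressed as % activity.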
TDP1 cell CPT: qHTS for Inhibitors of human tyrosyl-DNA phosphodiesterase 1 (TDP1): qHTS in cells in presence of CPT; hit rate 12% among 420,000; Potency, µM (titrated, usually from 46.2 µM), inactives show top-dose activity change, negative = growth inhibition, actives largely listed as inhibitors; AID 686979, 2013; chicken DT40 Tdp1-/-;hTDP1 cells + 20 nM CPT, ATP luminescence, 48 h; also: potency is read from the fitted curve at half-maximal effect; nearly all actives have a fitted effect of over 55% in size
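Cell growth measured by CellTiter-Glo luminescence after a minimum 48 h, 37 C compound exposure with 20 nM CPT in Tdp1-knockout DT40 cells stably expressing hTDP1, seeded 400/well; qHTS titration format.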
IL-1B inflam inh: qHTS for Inhibitors of Inflammasome Signaling: IL-1-beta AlphaLISA Primary Screen | THP-1 LPS/ATP IL-1B secretion, AlphaLISA, 16 h; active compounds read low | activity change, % at 57.5 µM | hit rate 4.7% among 360,000; in the data active = activity change below about -50%; inconclusive = mostly about -30% to -49%
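Secreted IL-1B measured by AlphaLISA bead assay after 16 h compound exposure of THP-1 cells; compounds (final up to 57.5 uM) added 1 h before LPS (250 ng/mL) and ATP (1.25 mM) stimulation; lower signal means less secretion.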
HT1080NT lethal: qHTS for induction of synthetic lethality in tumor cells producing 2HG: qHTS for the HT-1080-NT fibrosarcoma cell line; HT-1080-NT fibrosarcoma viability, CellTiter-Glo ATP luminescence, 48 h; Potency, µM (titrated, usually from 46.1 µM), for the others: at the highest dose activity, negative = less viability, hits mostly cytotoxic; hit rate 1.6% among 360,000; AID 686970, 2013;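 also: NT is the 2HG producing partner of a matched IDH1 knockdown line; potency is read from the fitted curve at half-maximal effect; 0% = DMSO-treated cells and -100% = media-only wells without cells; nearly all actives have a fitted effect of over 55% in size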
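Compounds were tested in concentration-response format on HT-1080-NT cells for 48 hours at 37 degrees C. Cell viability came from CellTiter-Glo luminescence; curves were classified by r2, response magnitude and activity.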
An asterisk follows results filed as active; [ ] = another dose, or the depositor's remark. Unless noted, calls follow the shape of the dose curve; as a rule, active = well fitted curve in the direction sought with a large enough effect; inconclusive = small, poorly fitted or top-dose-only effect, or another doubt; inactive = no such curve, though single readings can be large; an effect the other way counts as inactive or inconclusive. Unless noted, % is scaled to controls: 0 for no effect and ±100 for the full control effect.

How did CN(C(=O)CC1C(=O)NCCN1Cc1ccccc1C(F)(F)F)C1CCOCC1 (centres undefined) do in these assays?
TDP1 cell noCPT: 21µM*; uPA generation: 3%; HT1080 IDH1KD tx: 6%; TDP1 cell CPT: inconclusive; IL-1B inflam inh: 3; HT1080NT lethal: 10%

What do the screens show for `COc1ccc(C(=O)NNC(=O)COC(=O)c2sccc2C)cc1`?
TDP1 cell noCPT: -12%; uPA generation: 0%; HT1080 IDH1KD tx: 12%; TDP1 cell CPT: 1%; IL-1B inflam inh: 5; HT1080NT lethal: 1%

What do the screens show for `COc1ccc(S(=O)(=O)N(Cc2ccccc2)c2ccccc2C(=O)Nc2ccccc2C(=O)NCc2ccco2)cc1`?
TDP1 cell noCPT: 5.8µM*; uPA generation: 9%; HT1080 IDH1KD tx: 1%; TDP1 cell CPT: inconclusive; IL-1B inflam inh: -6; HT1080NT lethal: 6%

What do the screens show for `C[C@H](NC(=O)c1nc[nH]c1C(=O)NCCCCCNC(=O)OC(C)(C)C)c1ccccc1`?
TDP1 cell noCPT: 16µM*; uPA generation: 23%; HT1080 IDH1KD tx: -20%; TDP1 cell CPT: 15µM*; IL-1B inflam inh: 2; HT1080NT lethal: -23%

Results for COCCNc1nc2cc(-c3ccccc3)sc2c(=O)n1C ?
TDP1 cell noCPT: inconclusive; HT1080 IDH1KD tx: -7%; TDP1 cell CPT: inconclusive; IL-1B inflam inh: 6; HT1080NT lethal: -5%

What do the screens show for `COc1ccc(-c2oc(=O)c3cc(OC)c(OC)cc3c2/C=C/c2cccc([N+](=O)[O-])c2)cc1`?
TDP1 cell noCPT: 9.2µM*; uPA generation: 9%; HT1080 IDH1KD tx: -2%; TDP1 cell CPT: 8.2µM*; IL-1B inflam inh: 58; HT1080NT lethal: 2%

What do the screens show for `Cc1ccc(-n2c(=O)c3c(c4cc(C)ccc4n3C)n(CC(=O)Nc3c(C)cccc3C)c2=O)cc1`?
TDP1 cell noCPT: -24%; TDP1 cell CPT: -13%

Results for CC[n+]1c(-c2ccc(C)cc2)csc1Nc1c(C)n(C)n(-c2ccccc2)c1=O ?
TDP1 cell noCPT: 12µM*; uPA generation: -4%; HT1080 IDH1KD tx: -24%; TDP1 cell CPT: 15µM*; IL-1B inflam inh: inconclusive; HT1080NT lethal: -4%

How did O=C(NC(c1ccccc1)c1cnccn1)C1CCN(Cc2ccc(Cl)c(Cl)c2)CC1 (centres undefined) do in these assays?
TDP1 cell noCPT: 13µM*; HT1080 IDH1KD tx: inconclusive; TDP1 cell CPT: 9.2µM*; IL-1B inflam inh: -24; HT1080NT lethal: inconclusive

What do the screens show for `O=C(c1cc2c(s1)-c1ccccc1S(=O)(=O)C2)N1CCN(Cc2ccccc2)CC1`?
TDP1 cell noCPT: 16µM*; uPA generation: -29%; HT1080 IDH1KD tx: inconclusive; TDP1 cell CPT: 18µM*; IL-1B inflam inh: -9; HT1080NT lethal: -16%

What do the screens show for `CCCC1=C([O-])C2N=CC=CC2=[N+](c2ccccn2)C1=O` (centres undefined)?
TDP1 cell noCPT: -7%; uPA generation: -3%; HT1080 IDH1KD tx: 4%; TDP1 cell CPT: -9%; IL-1B inflam inh: -10; HT1080NT lethal: 3%

How did O=C(NCC(c1ccco1)N1CCCC1)c1cn(-c2ccccc2)nc1-c1ccc(F)cc1 (centres undefined) do in these assays?
TDP1 cell noCPT: 10µM*; uPA generation: 15%; HT1080 IDH1KD tx: 3%; TDP1 cell CPT: 16µM*; IL-1B inflam inh: -9; HT1080NT lethal: 5%

What do the screens show for `COc1cc(CN2CCc3ccccc3C2)ccc1O`?
TDP1 cell noCPT: 0.46µM*; uPA generation: 2.8µM*; HT1080 IDH1KD tx: inconclusive; TDP1 cell CPT: 0.92µM*; IL-1B inflam inh: -90*; HT1080NT lethal: inconclusive

Results for Cc1ccc(-n2nc(C(=O)N3CCC(C)CC3)c(=O)n(C)c2=O)cc1 ?
TDP1 cell noCPT: -17%; TDP1 cell CPT: -8%

How did CCc1ccc(-c2nn(CC(=O)NC3CCCCC3)c3c2cnc2ccc(OC)cc23)cc1 do in these assays?
TDP1 cell noCPT: 5.8µM*; TDP1 cell CPT: 5.8µM*

How did COc1cccc(OC)c1C(=O)Nc1c(C(=O)N2CCN(C)CC2)oc2ccccc12 do in these assays?
TDP1 cell noCPT: 3%; uPA generation: 15%; HT1080 IDH1KD tx: 0%; TDP1 cell CPT: 1%; IL-1B inflam inh: 13; HT1080NT lethal: 4%

What do the screens show for `Nc1nc(N)c(-c2ccccc2)s1`?
TDP1 cell noCPT: -1%; TDP1 cell CPT: -10%

How did COCC(=O)N1CCC[C@@]2(CCN(c3ccccc3)C2)C1 do in these assays?
TDP1 cell noCPT: -9%; TDP1 cell CPT: 6%

Results for COc1ccc(NC(=O)c2oc3ccccc3c2NC(=O)C23CC4CC(CC(C4)C2)C3)c(OC)c1 ?
TDP1 cell noCPT: 23µM*; TDP1 cell CPT: -23%

Results for O=C(O)CCCCCNC(=O)OCC1c2ccccc2-c2ccccc21 ?
TDP1 cell noCPT: 12µM*; uPA generation: -7%; HT1080 IDH1KD tx: 3%; TDP1 cell CPT: 4.1µM*; IL-1B inflam inh: -4; HT1080NT lethal: 1%

How did COc1cc(/C=C2/C(=O)NN(c3ccc(C)c(Cl)c3)C2=O)cc([N+](=O)[O-])c1O do in these assays?
TDP1 cell noCPT: 0%; uPA generation: 14%; HT1080 IDH1KD tx: -1%; TDP1 cell CPT: -9%; IL-1B inflam inh: -9; HT1080NT lethal: -10%

How did CN(C)c1ccc(/C=C/c2ccnc3ccccc23)cc1[N+](=O)[O-] do in these assays?
TDP1 cell noCPT: -11%; TDP1 cell CPT: -2%
